Our source for the growth inhibition values is PubChem BioAssay (NCI).

About 79,000 compounds went through this panel and 15% of them were active in at least one assay; those are over-represented in the sample as a whole. A number with no mark means an inactive call. The source made the active and inactive calls. No stated cut-off is given here; in the data, active means growth inhibition above about 70%; inactive means the rest.

The nature of the first test: NCI Yeast Anticancer Drug Screen. Data for the bub3 strain (AID 167). The conditions noted are these: S. cerevisiae bub3 mutant strain, at 50.0 µM, active compounds read high. Put shortly:
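Mutant yeast screening strain plus compound; vehicle-treated cultures serve as the 0% inhibition reference.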
In the case of `N=C(N)N.[O]=[Cr](=[O])([OH])[OH]`, the growth inhibition was 26.8%. Still for that read-out and setting: next, `O=C(O)C(=O)O.[Co].[NH-]CC[NH-].[NH-]CC[NH-]`: 22.4%; `O=[N+]([O-])c1ccc(Cl)c(OCCCOc2ccc(S(=O)(=O)F)cc2)c1`: -3.75%. Still for that read-out and setting: the result for `CC1(C)N=C(N)N=C(N)N1c1ccc(OCCCOc2ccc(S(=O)(=O)F)cc2)cc1` reads 31.5%. On the same count and under the same terms, next, `O=P1(N2CCCCC2)OCC2(CO1)COP(=O)(N1CCCCC1)OC2` (stereo unspecified): -1.65%; `Cc1nccc2c1[nH]c1ccccc12`: 2.5%; `O=S(=O)(c1ccccc1)c1ccccc1`: 0.1%.

For the compound `COC(=O)CCSP(=S)(Oc1ccccc1)Oc1ccccc1`, the growth inhibition is 36.5%.

In the case of `NC(CP(=O)(O)O)C(=O)O` (stereo unspecified), the growth inhibition was -32.4%. Same read-out and setting: the result for `CCOC(=O)C(Br)CBr` (stereo unspecified) reads -16.1%; that for `Clc1ccc(C(Cl)(Cl)Cl)c(Cl)c1`, 17.9%; that for `C1CN([PH+](N2CC2)N2CC2)CCO1.C1CN([PH+](N2CC2)N2CC2)CCO1.[Cl][Pt][Cl]`, -3.35%.

For the compound `CCOC(=O)c1ccccc1C(=O)OCC`, the growth inhibition was -0.05%. Still for that read-out and setting: the result for `ICc1nc2ccccc2[nH]1` reads -14.5%; that for `COc1ccc(CC(N)c2nn[nH]n2)cc1` (stereo unspecified), 8.15%; that for `ClC1OC(Cl)(Cl)C(Cl)(Cl)OC1(Cl)Cl` (stereo unspecified), 18.8%. On the same count and under the same terms, next, `Oc1ccc(Cl)cc1Br`: -23.4%; `CC1CC(O)C(=O)C(O[C@@H]2C[C@@H]3CC[C@@H]4[C@H](CC[C@]5(C)C(C6=CC(=O)OC6)CC[C@]45O)[C@@]3(C=O)C[C@H]2O)O1` (stereo partly specified): -12.8%. Still for that read-out and setting: next, `NNc1nncn1N`: -17.5%; `COc1ccc2[se]c(C)nc2c1`: -17.3%. Regarding `NC1=C(c2nc(-c3cc4ccccc4oc3=O)cs2)C(c2ccco2)c2c(c3ccccc3oc2=O)O1` (stereo unspecified), the growth inhibition is 4.1%.

A short description of a further test: NCI Yeast Anticancer Drug Screen. Data for the mlh1 rad18 strain (AID 175). The conditions noted are these: S. cerevisiae mlh1 rad18 strain growth inhibition; at 50.0 µM; active compounds read high. The gist of the method:
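Growth inhibition of the yeast strain was measured after compound exposure and expressed relative to vehicle-treated controls. The strain carries defined defects in DNA damage repair.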
Regarding `Cc1ncc([N+](=O)[O-])n1C(C)C(=O)Nc1ccc(N(CCCl)CCCl)cc1` (stereo unspecified), the growth inhibition is 13.2%.

Regarding `CCC(CC)CNC(=O)C(Cl)Cl`, the growth inhibition is -1%. With `CC(CCOc1ccc2ccc(=O)oc2c1)C1=CC(=O)C(C)(C)O1` (stereo unspecified), the growth inhibition was -44.1%. Still for that read-out and setting: next, `COc1ccc2c(c1)CCC1C2CCC2(C)C1CCC21CCNP(=O)(N(CCCl)CCCl)O1` (stereo unspecified): 38.7%; `OC(c1ccccc1)C(Cl)(Cl)Cl` (stereo unspecified): 3.55%; `CC(=N\[O-])/C(C)=N/[O-].CC(=N\[O-])/C(C)=N/[O-].[Cu+2]`: 29.2%. On the same count and under the same terms, next, `O=C1NC(=O)C(=Cc2ccccn2)C(=O)N1`: 2.3%. On the same count and under the same terms, the result for `O=C(c1ccccc1)C1NC1c1ccccc1` (stereo unspecified) reads 10.2%. Consider `C[N+]12C(=O)CC3OCC=C4C[N+]5(C)CCC6(c7ccccc71)C2C3C4CC65O` (stereo unspecified), for which the growth inhibition was -14.8%. Same read-out and setting: the result for `CN(N=O)C(=O)ON1C(=O)CCC1=O` reads 8.75%; that for `NC(=O)Nc1cc(NC(N)=O)cc(N(CCCl)CCCl)c1`, -24.1%. Same read-out and setting: next, `c1ccc2c(C3N4CCCN3CC4)c[nH]c2c1` (stereo unspecified): 6.05%; `O=C1CCCCC1CN1CCCCC1` (stereo unspecified): 1.25%; `Cc1ccc(NC(=O)N(C)N=O)cc1`: -4.45%. In the case of `O=C(N/N=C/c1cc(Cl)cc(Cl)c1[O-])c1ccccc1O.O=C(N/N=C/c1cc(Cl)cc(Cl)c1[O-])c1ccccc1O.[Ni+2]`, the growth inhibition was -17.1%.

`CC(Cl)CN(CC(C)Cl)C(=O)Oc1ccc(CC(N)C(=O)O)cc1` (stereo unspecified): the growth inhibition was 20.3%. Still for that read-out and setting: the result for `N=C(N)n1cc(/C=N/N=C(N)N)cn1` reads 5.8%; that for `CC1(C)OC2COC(CN=[N+]=[N-])C2O1` (stereo unspecified), -3.75%; that for `N=C(N)N.[O]=[Cr](=[O])([OH])[OH]`, 30.6%. Same read-out and setting: next, `O=C(O)C(=O)O.[Co].[NH-]CC[NH-].[NH-]CC[NH-]`: 12.8%; `O=[N+]([O-])c1ccc(Cl)c(OCCCOc2ccc(S(=O)(=O)F)cc2)c1`: 7.85%; `CC1(C)N=C(N)N=C(N)N1c1ccc(OCCCOc2ccc(S(=O)(=O)F)cc2)cc1`: 84.5% (active). As for `O=P1(N2CCCCC2)OCC2(CO1)COP(=O)(N1CCCCC1)OC2` (stereo unspecified), the growth inhibition was 3.2%. Turning to `COC(=O)CP(=O)(OC)OC`, the growth inhibition was 7.2%. On to `Cc1nccc2c1[nH]c1ccccc12`, for which the growth inhibition is 2.3%.

On to `O=S(=O)(c1ccccc1)c1ccccc1`, for which the growth inhibition was -37.9%.

On to `COC(=O)CCSP(=S)(Oc1ccccc1)Oc1ccccc1`, for which the growth inhibition was 9.1%. Still for that read-out and setting: the result for `NC(CP(=O)(O)O)C(=O)O` (stereo unspecified) reads -37.6%; that for `CCOC(=O)C(Br)CBr` (stereo unspecified), 23.1%; that for `Clc1ccc(C(Cl)(Cl)Cl)c(Cl)c1`, 20.4%.

With `C1CN([PH+](N2CC2)N2CC2)CCO1.C1CN([PH+](N2CC2)N2CC2)CCO1.[Cl][Pt][Cl]`, the growth inhibition was 22.7%. The same measure, in the same setting: the result for `CCOC(=O)c1ccccc1C(=O)OCC` reads 10.9%. `ICc1nc2ccccc2[nH]1`: the growth inhibition was 6.1%. Still for that read-out and setting: the result for `COc1ccc(CC(N)c2nn[nH]n2)cc1` (stereo unspecified) reads -1.75%; that for `ClC1OC(Cl)(Cl)C(Cl)(Cl)OC1(Cl)Cl` (stereo unspecified), 45.9%. On the same count and under the same terms, the result for `Oc1ccc(Cl)cc1Br` reads -0.15%; that for `CC1CC(O)C(=O)C(O[C@@H]2C[C@@H]3CC[C@@H]4[C@H](CC[C@]5(C)C(C6=CC(=O)OC6)CC[C@]45O)[C@@]3(C=O)C[C@H]2O)O1` (stereo partly specified), -42.9%; that for `NNc1nncn1N`, -6.25%. Same read-out and setting: next, `COc1ccc2[se]c(C)nc2c1`: -18.6%; `NC1=C(c2nc(-c3cc4ccccc4oc3=O)cs2)C(c2ccco2)c2c(c3ccccc3oc2=O)O1` (stereo unspecified): -14.3%.
